Reference: ChEMBL document CHEMBL4513216, “Probing the Open Global Health Chemical Diversity Library for Multistage-Active Starting Points for Next-Generation Antimalarials” (ACS Infect Dis, 2020)
Hit rate of the full screen: of about 69,000 compounds, about 8,600 (12%) showed an effect of 50% or more. Many of the other results were omitted from the sample, so strong results are more common in it than they were.

Test system: Plasmodium berghei
Experiment: Screen against P. berghei liver stage (PbLuc), transformed with Luciferase, at 10uM
Assay type: functional, HepG2
Settings: tested at 10 uM

Row | Compound | INHIBITION
1 | N#Cc1cc(NC(=O)c2cc[nH]n2)ccc1N1CCC(O)CC1 | 9.65%
2 | CN1C(=O)CC(c2cnn(C)c2)C12CCN(C(=O)c1ccnnc1)CC2 (configuration not stated) | 57.9%
3 | CN1CC[C@H](c2ccccc2)[C@@H]2[C@H]1CCCCN2C(=O)c1cnccn1 | 57.4%
4 | CCSCCNc1nc2c(s1)c(C)nn2C | 25.8%
5 | Cc1ccc(OCC2CCCN(c3nc(CO)cs3)C2)cc1 (configuration not stated) | 34.4%
6 | CCc1nc2n(n1)CC(NCc1cnn(Cc3ccccc3)c1)CC2 (configuration not stated) | -2.19%
7 | Cc1ccc(-c2nc(CC(=O)N3CCCC(NC(=O)C(C)C)C3)cs2)o1 (configuration not stated) | 51.7%
8 | O=C1NCCN1C1CCN(c2ccnc(-c3ccccc3)n2)CC1 | 73.1%
9 | CCc1cnc(CN(C)C2CCN(CCS(C)(=O)=O)C2)o1 (configuration not stated) | 36.8%
10 | Cc1cccc(C)c1NC(=O)CNC(C)Cc1ccsc1 (configuration not stated) | 34.6%
11 | O=C(Cc1cccc(O)c1)NCCNc1nccc(C(F)(F)F)n1 | 0.71%
12 | O=S(=O)(N1CCC(n2cccc2)CC1)N1CCCC1c1ccco1 (configuration not stated) | 66.1%
13 | COc1ccc(Cc2nc3c([nH]2)CC(C)(C)CNC3=O)cc1OC | 13.9%
14 | CCn1cnnc1C1CCN(C(=O)c2cc3c(s2)CCCC3)CC1 | 13.3%
15 | CCC(C)NC(=O)c1cc(S(N)(=O)=O)c(Br)s1 (configuration not stated) | 14%
16 | COc1ccc(OCCc2cc(C3CNCCO3)nn2C)cc1 (configuration not stated) | -5.8%
17 | Cc1ccc(OCCCSC2=NCCN2)cc1 | 39.1%
18 | COC1(CNC(=O)c2ccc(F)c(F)c2)CCSC1 (configuration not stated) | 29.6%
19 | Cc1cnc(N2CC[C@@H](N3CCOCC3)[C@@H]2Cc2ccncc2)nc1 | 33.4%
20 | NC(=O)C(NCc1nn(-c2ccccc2)c2c1CCC2)c1ccccc1 (configuration not stated) | 8.15%
21 | CC(C)n1cc(C(=O)N2CCN(c3cccc(C(F)(F)F)c3)CC2)cn1 | 62.8%
22 | Cc1nsc(N2CCN(CC(=O)N(C3CC3)C(C)C3CC3)CC2)n1 (configuration not stated) | 22.6%
23 | CC(CO)NC(=O)c1ccc(NCc2ccccc2)cc1 (configuration not stated) | 19.8%
24 | CCc1nc2c(c(N3CCOCC3)n1)CCN(C(=O)c1ccon1)CC2 | 52.2%

Row | Compound | INHIBITION
25 | NS(=O)(=O)c1cccc(CNc2nccc(C(F)(F)F)n2)c1 | -14.6%
26 | CCC(O)CNc1nccc(-c2ccc(C)nc2C)n1 (configuration not stated) | -8.9%
27 | CN(C)C(=O)c1nc(-c2ccc(S(C)(=O)=O)cc2)c2ccccn12 | 17.6%
28 | COCCNC(=O)[C@@H]1CC[C@@H]2[C@@H](CCN2Cc2cnn(C)c2)O1 | 7.11%
29 | Cn1ccnc1-c1ccc(NCCC2COc3ccccc3O2)nn1 (configuration not stated) | 34%
30 | Cc1cnc(N2CCCC3(CCN(Cc4csc(C)n4)C3=O)C2)nc1 (configuration not stated) | -49.8%
31 | Cc1nonc1OCCNc1ncnc2sc3c(c12)CCNC3 | 6.94%
32 | CN(Cc1cc2n(n1)CCCN(C(=O)N1CCCC1)C2)Cc1nccs1 | 38.5%
33 | Cc1noc(C(C)N2CCN(c3ncnc4sccc34)CC2)n1 (configuration not stated) | 68.8%
34 | CN(C)CCOCc1cncc2c1CCN(C1CCOCC1)C2 | 12.6%
35 | COCC(=O)NC[C@]1(O)CN(Cc2ccc3c(c2)OCCO3)C[C@H]1O | 66.8%
36 | Cc1c(S(=O)(=O)N2CCCC2c2nnc(-c3ccsc3)o2)cnn1C (configuration not stated) | 0.4%
37 | COc1ccc(CCNC(=O)C(C)Nc2ccc(C)c(C)c2)cc1 (configuration not stated) | 58.5%
38 | CCn1ncc(Nc2[nH]cnc3nc(C)nc2-3)c1C | 9%
39 | Cn1ncc2c(N3CC[C@H](O)C3)nc(-c3ccncc3)nc21 | 19.8%
40 | COCCOC1CCN(C(=O)NCc2coc3ccccc23)CC1 | 46.1%
41 | c1cnn(CC2CCCCN2c2ncnc3ccsc23)c1 (configuration not stated) | 14.75%
42 | Cn1c(SCC(N)=O)nnc1-c1csc2c1CCCC2 | -21.8%
43 | CC(CCN(C)C)NC(=O)c1cccc(C(F)(F)F)c1F (configuration not stated) | 66.5%
44 | COc1ccc(CN2CCn3c(CO)nnc3C2)cc1CN1CCCC1 | 44.8%
45 | O=C(c1cccc(F)c1F)N1CCn2c(nnc2C(F)(F)F)C1 | 34.6%
46 | CN(C)CC(O)Cn1cc(NCc2ccc(Br)cc2)cn1 (configuration not stated) | 33.1%
47 | CCn1ccnc1CN1CCN(Cc2cccc(C#N)c2)CC1 | 68.8%
48 | Cc1cnn(CC(C)NCc2ccc(OCc3ccncc3)cc2)c1 (configuration not stated) | 54.6%

Row | Compound | INHIBITION
49 | c1cn2c(n1)CN(CC1CC1)CC(CN1CCOCC1)C2 (configuration not stated) | 42.1%
50 | O=C(NCC(F)(F)F)NC1CCCc2c1cnn2CCO (configuration not stated) | 37.1%
51 | CC(NS(C)(=O)=O)C(=O)N(C)Cc1csc(-c2cccs2)n1 (configuration not stated) | -102%
52 | CN(C)c1ncc2c(O)nc(C3CCCNC3)cc2n1 (configuration not stated) | 24.8%
53 | CCOc1ncnc2c1CCN(Cc1csc(C)n1)CC2 | 1.94%
54 | N#CCCN(C(=O)CN1CCCC1c1cccs1)c1ccccc1F (configuration not stated) | 13.833%
55 | CNS(=O)(=O)CC(=O)N1CC2(CCCC2)c2c(F)cccc21 | -17.2%
56 | Cc1nc(NC2CC(C)(C)NC(C)(C)C2)c2c(n1)c(C)nn2C | -7.83%
57 | CC(C)(CO)Nc1c(NCc2ccccc2)c(=O)c1=O | 17.7%
58 | Cc1ncsc1C(=O)NCCn1nc(C2CCNC2)c2cccnc21 (configuration not stated) | 38.7%
59 | CCNC(c1ccc(Cl)cc1)c1cccnc1 (configuration not stated) | 3.15%
60 | COc1cc(N2CC[C@@H]3OCCN(C)[C@H]3CC2)ncn1 | 39.4%
61 | CS(=O)(=O)N1C[C@H](C(=O)Nc2cccnc2)C[C@H]2OCC[C@H]21 | 30.5%
62 | O=S(=O)(c1cccs1)N1CCCn2cnc(CO)c2C1 | 26.3%
63 | CN(CCN1CCCCCC1)c1nccc(N2CCC(O)C2)n1 (configuration not stated) | 27.6%
64 | CN(C)C(=O)CC1CC2(CCN(CC3CC3)CC2)c2cc(F)ccc21 (configuration not stated) | 35.3%
65 | O=C(NC1CCc2nccn2C1)c1ccc(NC2CC2)nc1 (configuration not stated) | 7.58%
66 | Cc1noc(CC2CCN(Cc3ccc(CCC(C)(C)O)cc3)CC2)n1 | 40.2%
67 | Cc1ccc(C2CCCN(S(C)(=O)=O)C2)nc1 (configuration not stated) | 6.75%
68 | Cc1noc(-c2ccc(N3CCN(Cc4ncccc4C)CC3)nc2)n1 | 17.1%
69 | Cc1nc(C)n(CC2CCCN(c3ncnc4sccc34)C2)n1 (configuration not stated) | 72.9%
70 | Cc1ocnc1C(=O)N1CC[C@@H](O)[C@@H](O)[C@H](N2CCC(F)(F)CC2)C1 | 59%
71 | CN(C)CCNC(=O)CCC1CCN(C(=O)c2ccc(Cl)cc2O)CC1 | 50.4%
72 | O=C(c1ccc[nH]1)N1CCCn2c(CNC3CCC3)nnc2C1 | 45.7%
